# Source: PubChem BioAssay
# KCNQ2 inh: rat KCNQ2 potassium channel inhibitors, primary screen, cell-based, CHO-K1, FluxOR thallium flux, B-score | 20 min; hits give low values | B-score at 10 µM | hit rate 1.1% among 310,000;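 active = fluorescence ratio B-score at most minus 3 library SDs, with starting brightness B-score within 2 library SDs, cut at about -5.5 in these data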
# KCNQ2 enhance: potentiators of rat KCNQ2 potassium channel; Potassium voltage-gated channel subfamily KQT member 2 (Rattus norvegicus), O88943; AID 2239, 2010; CHO-K1 KCNQ2, FluxOR thallium flux fluorescence; hits give high values; hit rate 0.54% among 310,000; B-score at 10 µM;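 active = fluorescence ratio B-score at least 3 SD of library B-scores, with initial fluorescence B-score within 3 of them, cut at about 5.3 in these data; same plate scores as AID 2156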;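 also: B-score of peak minus minimum over baseline fluorescence ratio after K+ and Tl+ stimulus; positive B-score means potentiation of KCNQ2 with more thallium influx and brighter signal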
# Kir21 conf inh: mouse Kir2.1 channel blockers, retest, confirmation, cell-based, FluxOR thallium flux, duplicate; shares compounds with KCNQ2 enhance; Kir2.1-expressing cells, FluxOR thallium flux fluorescence; hits give low values; Tl flux remaining, % of negative control (hits give low values), % at 10 µM; hit rate 41% among 2,300;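 active = Primary-screen hit whose thallium flux fell at least 3 control SD below untreated wells in both duplicates, with normal baseline fluorescence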;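 also: 0% = blank wells without stimulus and 100% = stimulated no-compound controls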
# HEK293 ctr: alters thallium flux in parental HEK293 cells, Kir2.1 counter-screen; shares compounds with KCNQ2 enhance; FluxOR thallium flux fluorescence; 0% = unstimulated blank wells; FluxOR signal as % of negative control (100 = no effect), % at 10 µM; hit rate 19% among 2,300;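 active = dye signal at least 3 control SD above or below untreated wells in both duplicates, raw fluorescence within 3, either direction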;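 also: percent is based on the flux ratio of peak minus minimum fluorescence over baseline F0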
# CHO-K1 Tl ctr: nonspecific thallium flux increase in parental CHO-K1, confirmation, counter-screen for KCNQ2 potentiator project, cell-based, FluxOR thallium flux, duplicate | hit rate 43% among 1,200 | shares compounds with KCNQ2 enhance | activity increase over 3SD of controls, % at 10 µM | AID 2282, 2010 | parental CHO-K1 cells, FluxOR thallium flux fluorescence; zero = vehicle mean+3SD, 100% = vehicle-minus-blank window;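 active = signal rise of at least 3 SD above the untreated control mean, in both duplicate wells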;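 also: counter screen of KCNQ2 potentiator hits so any rise reflects channel-independent effects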
# KCNQ1 sel pot: human KCNQ1 channel potentiation off-target, confirmation, selectivity assay for KCNQ2 potentiator project, cell-based, CHO, FluxOR thallium flux; shares compounds with KCNQ2 enhance; CHO KCNQ1 stable, FluxOR thallium flux fluorescence; beyond 3SD, as % of vehicle-control signal; activation over 3SD threshold, % at 10 µM; hit rate 28% among 1,200;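 active = fluorescence ratio rise of at least 3 SD of vehicle wells above their mean, in both replicate wells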;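 also: 0% = vehicle mean plus 3 SD and 100% = vehicle minus unstimulated blank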
# KCNQ2 pot conf: rat KCNQ2 channel potentiators, confirmation, cell-based, CHO, FluxOR thallium flux, duplicate. shares compounds with KCNQ2 enhance. CHO-KCNQ2 cells, FluxOR thallium flux fluorescence. potentiation, less the hit threshold, % at 10 µM. hit rate 68% among 1,200;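 active = fluorescence ratio rising 3 SD or more over the vehicle control mean in both replicates, plus primary screen hit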;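 also: peak minus minimum thallium fluorescence divided by baseline after K/Tl stimulus; 0% = vehicle mean plus 3 SD and 100% = vehicle minus unstimulated blank difference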
# Kir2-1 sel: mouse Kir2.1 channel activation off-target, confirmation, selectivity assay for KCNQ2 potentiator project, cell-based, HEK293, FluxOR thallium flux. shares compounds with KCNQ2 enhance. HEK293 Kir2.1, FluxOR thallium flux fluorescence. hit rate 2% among 1,200. activity over 3SD threshold, % at 10 µM;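 active = fluorescence ratio rise of at least 3 SD above the vehicle-control mean, seen in both replicates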;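 also: 0% = vehicle mean plus 3 SD and 100% = vehicle minus no-stimulus blank window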
# KCNQ2 W236L pot: potentiators of retigabine-insensitive KCNQ2 W236L, mechanism study for KCNQ2 potentiator project, cell-based, rat KCNQ2 W236L, CHO, automated patch clamp; shares compounds with KCNQ2 enhance; automated patch clamp current; current increase over 3SD of negative controls (%), hits give high values, % at 25 µM; hit rate 10% among 940; AID 2558, 2010;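 active = current increase at least 3 SD of the untreated controls above them in both duplicate recordings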
# Target sequence (O88943 whole entry W236L, looked up): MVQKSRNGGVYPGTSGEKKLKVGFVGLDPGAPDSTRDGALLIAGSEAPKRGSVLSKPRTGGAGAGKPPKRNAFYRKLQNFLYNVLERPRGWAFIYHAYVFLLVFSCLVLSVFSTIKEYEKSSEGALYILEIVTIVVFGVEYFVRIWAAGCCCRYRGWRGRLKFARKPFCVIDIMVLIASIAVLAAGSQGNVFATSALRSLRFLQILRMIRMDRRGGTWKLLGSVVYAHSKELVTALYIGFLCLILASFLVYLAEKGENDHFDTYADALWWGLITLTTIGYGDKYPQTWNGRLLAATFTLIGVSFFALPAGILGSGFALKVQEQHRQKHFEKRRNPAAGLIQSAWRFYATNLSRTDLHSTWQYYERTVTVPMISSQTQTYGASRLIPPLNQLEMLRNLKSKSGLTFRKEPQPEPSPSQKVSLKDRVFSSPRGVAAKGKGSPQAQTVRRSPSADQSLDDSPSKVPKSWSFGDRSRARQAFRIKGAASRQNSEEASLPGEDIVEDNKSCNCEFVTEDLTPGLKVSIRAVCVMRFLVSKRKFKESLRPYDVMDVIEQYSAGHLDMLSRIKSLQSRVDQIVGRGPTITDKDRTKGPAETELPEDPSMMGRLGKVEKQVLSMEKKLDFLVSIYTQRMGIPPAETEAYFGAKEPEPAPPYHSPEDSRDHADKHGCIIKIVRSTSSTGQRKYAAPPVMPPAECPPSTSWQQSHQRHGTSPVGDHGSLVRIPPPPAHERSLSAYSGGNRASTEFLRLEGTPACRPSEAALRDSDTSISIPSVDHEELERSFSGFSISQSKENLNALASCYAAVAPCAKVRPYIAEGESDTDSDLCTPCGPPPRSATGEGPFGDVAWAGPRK
# * marks the source's active call; other numbers are inactive results; i = inactive; . = not tested or not shown. Hits are enriched below; roughly 1.6% of the tested compounds scored in any of these assays.
SMILES,KCNQ2 inh,KCNQ2 enhance,Kir21 conf inh,HEK293 ctr,others
Cc1cc(=O)[nH]c(SCC(=O)NN(c2ccccc2)c2ccccc2)n1,i,.,.,.,
CCCCC(Nc1ncnc2ccccc12)C(=O)O (centres undefined),i,7.7*,i,i,CHO-K1 Tl ctr=-4;KCNQ1 sel pot=-11;KCNQ2 pot conf=-24;Kir2-1 sel=-43
CCOC(=O)CSc1nc2sc(C)c(C)c2c(=O)[nH]1,i,1.1,.,.,
Cc1ccc(C)c(C(C)NC(=S)NCc2ccc(F)cc2)c1 (centres undefined),i,.,.,.,
Nc1ccc(C(=O)N/N=C/c2cccc(Oc3ccccc3)c2)cc1,i,1.8,56%*,i,
CC(C)=CC(=O)Nc1nc2ccc([N+](=O)[O-])cc2s1,i,1.2,.,.,
CC(=O)Oc1cc2c3c(c1)/C(=C1/SC(=S)NC1=O)C(=O)N3C(C)(C)C=C2C,i,6.8*,i,i,CHO-K1 Tl ctr=-11;KCNQ1 sel pot=12*;KCNQ2 pot conf=-21;Kir2-1 sel=-21
Cc1nn(-c2ccc(Cl)cc2)c2sc(C(=O)c3c(N)n(C)c(=O)n(C)c3=O)cc12,i,0.12,i,i,
Cc1ccc(NC(=O)NNC(=O)COc2ccc(Cl)cc2)cc1,i,0.66,.,.,
COC(=O)c1ccc(NC(=O)CSC2=Nc3ccccc3C3CC=NN23)cc1 (centres undefined),i,.,.,.,
Nc1nc(C2CC2)c(Sc2sc(N)nc2C2CC2)s1,i,.,74%*,i,
CC1CCCC(C)N1C(=O)COC(=O)CNC(=O)c1ccc(Cl)cc1Cl (centres undefined),i,.,.,.,
Cc1ccc(NC(=O)C2CCN(S(=O)(=O)c3cccnc3)CC2)cc1C,i,1.7,.,.,
N#Cc1nc(-c2ccc(F)cc2)oc1N1CCC(C(N)=O)CC1,i,.,.,.,
COc1ccc(-c2cc(C(=O)Nc3ccc(Cl)cc3Cl)c3ccccc3n2)cc1OC,i,.,.,.,
C#C[C@]1(O)CCC2C3CCC4=CC(=O)CC[C@@H]4C3CC[C@@]21C (some centres undefined),i,.,.,.,
CC(OC(=O)Cc1cccc(C(F)(F)F)c1)C(=O)Nc1ccc(Cl)cn1 (centres undefined),i,.,.,.,
CC(=O)N1CCN(c2ccccc2NC(=O)COc2ccccc2C)CC1,i,.,.,.,
Fc1cccc2sc(Nc3nnc(-c4ccccc4)o3)nc12,i,26*,i,449%*,CHO-K1 Tl ctr=1.3*;KCNQ1 sel pot=-21;KCNQ2 pot conf=62*;Kir2-1 sel=1.1*;KCNQ2 W236L pot=i
O=C(N/N=C/c1cccs1)c1cnccn1,i,.,.,.,
CCCc1ccc(C(C)NC(=S)NC2CCCCC2)cc1 (centres undefined),i,23*,i,i,CHO-K1 Tl ctr=-15;KCNQ1 sel pot=0.9*;KCNQ2 pot conf=39*;Kir2-1 sel=-33;KCNQ2 W236L pot=i
Cc1ccccc1C(=O)NC(=S)NCCC1=CCCCC1,i,0.92,.,.,
Cc1ccc2oc(C(=O)N(Cc3ccc(N(C)C)cc3)CC3CCCO3)c(C)c2c1 (centres undefined),i,.,.,.,
CC(C)(CO)NC(=O)c1ccc2nc(Cc3cccc(Cl)c3)oc2c1,i,0.39,.,.,
CCN(CC)CCN1C(=O)/C(=C\c2ccc(Cl)c([N+](=O)[O-])c2)SC1=Nc1ccc(OC)cc1,i,.,.,.,
SMILES,KCNQ2 inh,KCNQ2 enhance,Kir21 conf inh,HEK293 ctr,others
CCOc1ccc(CCNC(=O)C2=C(C)C(=O)OC23CCCCC3)cc1OCC,i,0.35,.,.,
COc1ccc(-c2cc(C(=O)Nc3cc(C)on3)c3ccccc3n2)c(OC)c1,i,.,.,.,
CC(C)=CCCC(C)NC(=O)NC1CCCCC1 (centres undefined),i,6.7*,i,76%*,CHO-K1 Tl ctr=20*;KCNQ1 sel pot=48*;KCNQ2 pot conf=12*;Kir2-1 sel=-43;KCNQ2 W236L pot=i
COC(=O)c1sc(NC(=O)c2ccco2)nc1C,i,0.18,.,.,
CCN(CC)S(=O)(=O)c1cccc(C(=O)NC(C(=O)NC2=NCCS2)C(C)C)c1 (centres undefined),i,0.24,.,.,
O=C1C[C@@H](c2ccccc2)Oc2cc(O)cc(O)c21,i,0.64,.,.,
COc1ccc(CCC(C)NCc2ccc(Cl)c(Cl)c2)cc1 (centres undefined),i,.,.,.,
COc1ccc(N2CCN(C3CCCN(C(=O)CN4CCOC4=O)C3)CC2)cc1 (centres undefined),i,0.92,.,.,
COc1ccc(NC(=O)CSCC(=O)Nc2cc(Cl)ccc2N2CCOCC2)cc1,i,4.7,.,.,
CCCCCCC(=O)N1C/C=C\C(c2ccc(OC)cc2)N(Cc2ccc(F)cc2)C(=O)[C@H]1Cc1ccccc1 (some centres undefined),i,.,.,.,
COC(C(=O)Nc1cccc([N+](=O)[O-])c1)c1ccccc1 (centres undefined),i,.,.,.,
COc1ccc(Nc2cc(C)nc(NCc3ccccc3)n2)cc1,i,.,64%*,i,
O=C(Nc1nnc(C2=COCCO2)o1)c1cccc(F)c1,i,2.5,.,.,
Cc1nn(C)c(C(=O)NC(=S)Nc2ccc([N+](=O)[O-])cc2)c1Cl,i,8.4*,i,132%*,CHO-K1 Tl ctr=-19;KCNQ1 sel pot=-9;KCNQ2 pot conf=0.7*;Kir2-1 sel=-28;KCNQ2 W236L pot=i
O=C(CN1C(=O)C2C3C=CC(C3)C2C1=O)OCC(=O)c1ccc(Cl)c([N+](=O)[O-])c1 (centres undefined),i,.,.,.,
Cn1nc(C(F)(F)F)c2cc(NC(=O)OCc3ccc(F)cc3)sc21,i,4.4,.,.,
CC(=O)Nc1c(-c2ccccc2)nc2ccc(Cl)cn12,i,.,.,.,
COc1ccc(C(=O)/C=C/c2cccc(OCc3ccccc3)c2)cc1CSCC(=O)O,i,.,74%*,i,
COc1ccc(CCNC(=O)CN(CCc2ccccc2)S(C)(=O)=O)cc1OC,i,0.05,.,.,
c1coc(CN=C2NC(=NCc3ccco3)c3ccccc32)c1,i,.,35%*,i,
